Reference: PubChem BioAssay (Tox21)
Records with an inconclusive call do not appear. Where a call stands in place of a potency, no number is given. Values without a mark were called inactive. Activity calls are given as the source filed them. The call rests on the fitted dose curve; in most records, active means well fitted curve in the direction sought with a large enough effect in the repeat runs; inconclusive means weak or mixed curves; inactive means no such curve, though single readings can be large; an effect the other way counts as inactive or inconclusive.

Legend:
[1] = qHTS assay to identify small molecule agonists of the RXR signaling pathway - cell viability counter screen (AID 1159529); further: series mostly up to about 77 µM; nearly all actives have a fitted effect of over 50% in size
How it was run: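 Compounds dissolved in DMSO were pinned onto HEK 293T cells carrying a beta-lactamase reporter under RXR-alpha control and incubated 16 hr. Cytotoxicity was then quantified by CellTiter-Glo luminescence.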

[2] = qHTS assay to identify small molecule antagonists of the retinoid acid receptor (RAR) signaling pathway - cell viability counter screen (AID 1159551); further: nearly all actives have a fitted effect of over 35% in size
How it was run: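 Cytotoxicity counter screen: ATP content quantified by CellTiter-Glo luminescence in C3RL4 cells treated 6 hr at 37 C with compound and retinol (1 uM final). Cells plated at 1,000/well and cultured overnight before dosing.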

[3] = qHTS assay to identify small molecule antagonists of the retinoic acid receptor (RAR) signaling pathway (AID 1159552; further: nearly all actives have a fitted effect of over 50% in size)
How it was run: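 Test chemicals and DMSO controls were pin-transferred onto C3RL4 cells a day after seeding; retinol (1 uM final) followed at once. Luminescent reporter output was quantified after 6 hr of co-incubation and 30 min with detection reagent.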

[4] = qHTS assay to identify small molecule antagonists of the estrogen related receptor (ERR) signaling pathway from Tox21 library - cell viability counter screen (AID 1224834); further: nearly all actives have a fitted effect of over 30% in size
How it was run: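 CellTiter-Fluor fluorescence, read after 30 min at 37 C, measures viability of ERR cells. Cells plated at 2,000/well and incubated 6 h before pin-tool compound addition, then exposed 17.5 hours at 37 C.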

[5] = molecular target: Luciferin 4-monooxygenase (Photinus pyralis) (UniProt P08659); experiment: qHTS assay to identify small molecule inhibitors of firefly luciferase (AID 1224835); further: nearly all actives have a fitted effect of over 25% in size; further: potency means the concentration at half of the fitted maximal effect; on activity change, negative = inhibition: series mostly up to about 120 µM
How it was run: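 Biochemical qHTS: compounds run as interplate titrations against purified firefly enzyme, with D-luciferin and ATP each at its KM concentration. Light output recorded by CCD imaging.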

[6] = qHTS assay to identify small molecule agonists of the constitutive androstane receptor (CAR) signaling pathway - cell viability counter screen (AID 1224836); further: series mostly up to about 92 µM; nearly all actives have a fitted effect of over 45% in size
How it was run: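 23 h treatment, 37 C, 5% CO2. Cell line: HepG2 stably expressing hCAR with a CYP2B6-2.2kb construct. Co-treatment: PK11195, 0.75 uM final. Read-out: CellTiter-Fluor fluorescence intensity.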

[7] = qHTS assay to identify small molecule antagonists of the constitutive androstane receptor (CAR) signaling pathway - cell viability counter screen (AID 1224837); further: series mostly up to about 92 µM; nearly all actives have a fitted effect of over 45% in size
How it was run: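 Cytotoxicity counter-screen: CellTiter-Fluor fluorescence after 23 h compound exposure (15-point qHTS) in double-stable HepG2-CYP2B6-hCAR cells, with 50 nM CITCO added.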

[8] = molecular target: Nuclear receptor subfamily 1 group I member 3 (Homo sapiens) (UniProt Q14994); experiment: qHTS assay to identify small molecule antagonists of the constitutive androstane receptor (CAR) signaling pathway (AID 1224838);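 further: HepG2 cells stably expressing hCAR with CYP2B6 luciferase reporter stimulated by CITCO; nearly all actives have a fitted effect of over 40% in size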
How it was run: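 Antagonism measured as luciferase signal (ONE-Glo, 30 min, room temperature) in CAR-stimulated cells: HepG2-CYP2B6-hCAR double-stable line exposed 24 hr at 37 C to compound in a 15-point series plus 50 nM CITCO.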

[9] = qHTS assay to identify small molecule agonists of the retinoic acid receptor (RAR) signaling pathway (AID 1159553); further: potency means the concentration at half of the fitted maximal effect
How it was run: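 Luminescence was measured 30 min after luciferase reagent addition at room temperature. Before that, C3RL4 reporter cells (1,000 per well, plated overnight) were treated with compound for 6 hr at 37 C and 5% CO2.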

Nuclear receptor subfamily 1 group I member 3 (Homo sapiens), sequence (Q14994 whole entry, looked up): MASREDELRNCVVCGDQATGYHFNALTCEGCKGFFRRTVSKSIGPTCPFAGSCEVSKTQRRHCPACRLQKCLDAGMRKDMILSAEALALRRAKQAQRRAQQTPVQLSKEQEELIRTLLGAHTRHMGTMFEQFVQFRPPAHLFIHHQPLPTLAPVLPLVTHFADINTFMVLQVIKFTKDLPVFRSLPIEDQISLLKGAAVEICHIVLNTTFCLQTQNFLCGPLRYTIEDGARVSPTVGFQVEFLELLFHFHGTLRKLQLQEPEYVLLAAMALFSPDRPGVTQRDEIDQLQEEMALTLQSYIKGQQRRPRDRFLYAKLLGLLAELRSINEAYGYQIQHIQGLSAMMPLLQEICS
Luciferin 4-monooxygenase (Photinus pyralis), sequence (P08659 whole entry, looked up): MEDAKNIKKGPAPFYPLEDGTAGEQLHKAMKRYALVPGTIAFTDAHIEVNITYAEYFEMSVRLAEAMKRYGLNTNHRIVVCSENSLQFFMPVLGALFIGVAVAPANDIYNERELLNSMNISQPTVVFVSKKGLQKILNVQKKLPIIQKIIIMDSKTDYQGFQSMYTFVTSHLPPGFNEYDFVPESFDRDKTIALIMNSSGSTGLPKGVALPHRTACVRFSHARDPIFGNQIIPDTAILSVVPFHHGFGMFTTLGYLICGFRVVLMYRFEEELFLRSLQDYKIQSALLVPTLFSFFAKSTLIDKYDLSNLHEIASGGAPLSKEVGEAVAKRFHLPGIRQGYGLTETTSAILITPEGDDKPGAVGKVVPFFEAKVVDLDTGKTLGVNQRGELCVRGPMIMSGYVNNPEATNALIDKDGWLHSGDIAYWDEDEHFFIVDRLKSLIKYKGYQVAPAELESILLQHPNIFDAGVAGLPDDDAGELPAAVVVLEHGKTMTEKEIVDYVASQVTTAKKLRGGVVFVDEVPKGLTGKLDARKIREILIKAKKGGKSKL

Question: What does the source list for `CC(N)CCCC(C)(C)O` (configuration not stated)?
Answer: outcome [1]: inactive; outcome [2]: inactive; outcome [3]: inactive; outcome [4]: inactive; Potency [5]: inactive; outcome [6]: inactive; outcome [7]: inactive; Potency [8]: inactive

Question: For `Cc1ccc2c(c1)C(=O)c1ccccc1C2=O`, which outcome [1] is on record?
Answer: inactive

Question: And the outcome [2]?
Answer: inactive

Question: And the outcome [3]?
Answer: inactive

Question: And the Potency [9]?
Answer: 4.31 µM (active)

Question: What about the outcome [4] of the same compound?
Answer: inactive

Question: And the Potency [5]?
Answer: 14.1 µM (active)

Question: And the outcome [6]?
Answer: inactive

Question: What about the outcome [7] of the same compound?
Answer: inactive

Question: And the Potency [8]?
Answer: inactive

Question: For `C=CCCCCCCCCC(=O)OCCCC`, which outcome [1] is on record?
Answer: inactive

Question: And the outcome [3]?
Answer: inactive

Question: And the Potency [9]?
Answer: inactive

Question: What about the outcome [4] of the same compound?
Answer: inactive

Question: And the Potency [5]?
Answer: inactive

Question: What about the outcome [7] of the same compound?
Answer: inactive

Question: What about the Potency [8] of the same compound?
Answer: inactive

Question: Which outcome [1] does the source give for `C=CCCCC` here?
Answer: inactive

Question: What about the outcome [2] of the same compound?
Answer: inactive

Question: What about the outcome [3] of the same compound?
Answer: inactive

Question: What about the Potency [9] of the same compound?
Answer: inactive

Question: And the outcome [4]?
Answer: inactive

Question: What about the Potency [5] of the same compound?
Answer: inactive

Question: And the outcome [6]?
Answer: inactive

Question: What about the outcome [7] of the same compound?
Answer: inactive

Question: And the Potency [8]?
Answer: inactive

Question: What does the source list for `C=C(C)[C@@H]1CC=C(C)C(=O)C1`?
Answer: outcome [1]: inactive; outcome [2]: inactive; outcome [4]: inactive; Potency [5]: inactive; outcome [6]: inactive; outcome [7]: inactive

Question: With `C=CC(=O)OCC1CCCO1` (configuration not stated) as the compound, how does the outcome [1] read?
Answer: inactive

Question: What about the outcome [2] of the same compound?
Answer: inactive

Question: What about the outcome [3] of the same compound?
Answer: inactive

Question: What about the Potency [9] of the same compound?
Answer: inactive

Question: And the outcome [4]?
Answer: inactive

Question: And the Potency [5]?
Answer: inactive

Question: What about the outcome [6] of the same compound?
Answer: inactive

Question: What about the outcome [7] of the same compound?
Answer: inactive

Question: And the Potency [8]?
Answer: inactive

Question: For `CCCCC1CCC(O)CC1` (configuration not stated), which outcome [1] is on record?
Answer: inactive

Question: And the outcome [2]?
Answer: inactive

Question: What about the outcome [3] of the same compound?
Answer: inactive

Question: And the Potency [9]?
Answer: inactive

Question: What about the outcome [4] of the same compound?
Answer: inactive

Question: What about the Potency [5] of the same compound?
Answer: inactive

Question: What about the outcome [6] of the same compound?
Answer: inactive

Question: And the outcome [7]?
Answer: inactive

Question: And the Potency [8]?
Answer: inactive

Question: For `COC(=O)c1cccc(Cl)c1`, which outcome [1] is on record?
Answer: inactive

Question: What about the outcome [2] of the same compound?
Answer: inactive

Question: What about the outcome [3] of the same compound?
Answer: inactive

Question: And the outcome [4]?
Answer: inactive

Question: What about the Potency [5] of the same compound?
Answer: inactive

Question: What about the outcome [6] of the same compound?
Answer: inactive

Question: And the outcome [7]?
Answer: inactive

Question: What about the Potency [8] of the same compound?
Answer: inactive

Question: Which outcome [1] does the source give for `OC[C@H]1O[C@@H](O[C@@H]2[C@@H](CO)O[C@](O)(CO)[C@H]2O)[C@H](O)[C@@H](O)[C@H]1O` here?
Answer: inactive

Question: What about the outcome [2] of the same compound?
Answer: inactive

Question: What about the outcome [3] of the same compound?
Answer: inactive

Question: And the Potency [9]?
Answer: inactive

Question: What about the outcome [4] of the same compound?
Answer: inactive

Question: What about the Potency [5] of the same compound?
Answer: inactive

Question: What about the outcome [6] of the same compound?
Answer: inactive

Question: What about the outcome [7] of the same compound?
Answer: inactive

Question: And the Potency [8]?
Answer: inactive

Question: What does the source list for `CC(C)CO`?
Answer: outcome [1]: inactive; outcome [2]: inactive; outcome [3]: inactive; Potency [9]: inactive; outcome [4]: inactive; Potency [5]: inactive; outcome [7]: inactive

Question: Which outcome [1] does the source give for `O=C(NCN1CCOCC1)c1cnccn1` here?
Answer: inactive

Question: What about the outcome [2] of the same compound?
Answer: inactive

Question: What about the outcome [3] of the same compound?
Answer: inactive

Question: And the Potency [9]?
Answer: inactive

Question: And the outcome [4]?
Answer: inactive

Question: What about the Potency [5] of the same compound?
Answer: inactive

Question: What about the outcome [6] of the same compound?
Answer: inactive

Question: What about the outcome [7] of the same compound?
Answer: inactive

Question: And the Potency [8]?
Answer: inactive

Question: For `O=C1CCCCO1`, which outcome [1] is on record?
Answer: inactive

Question: What about the outcome [2] of the same compound?
Answer: inactive

Question: And the outcome [3]?
Answer: inactive

Question: What about the Potency [9] of the same compound?
Answer: inactive

Question: What about the outcome [4] of the same compound?
Answer: inactive

Question: And the Potency [5]?
Answer: inactive

Question: And the outcome [6]?
Answer: inactive

Question: What about the outcome [7] of the same compound?
Answer: inactive

Question: And the Potency [8]?
Answer: inactive

Question: Which outcome [1] does the source give for `COCCc1ccccn1` here?
Answer: inactive

Question: And the outcome [2]?
Answer: inactive

Question: And the outcome [3]?
Answer: inactive

Question: What about the Potency [9] of the same compound?
Answer: inactive

Question: What about the outcome [4] of the same compound?
Answer: inactive

Question: And the Potency [5]?
Answer: inactive

Question: What about the outcome [6] of the same compound?
Answer: inactive

Question: And the outcome [7]?
Answer: inactive

Question: And the Potency [8]?
Answer: inactive

Question: For `CN(C)CC/C=C1/c2ccccc2COc2ccc(CC(=O)O)cc21`, which outcome [1] is on record?
Answer: inactive

Question: What about the outcome [3] of the same compound?
Answer: inactive

Question: And the outcome [4]?
Answer: inactive

Question: And the Potency [5]?
Answer: inactive

Question: And the outcome [6]?
Answer: inactive

Question: And the outcome [7]?
Answer: inactive

Question: For `C=CCCCCCCCC`, which outcome [1] is on record?
Answer: inactive

Question: And the outcome [2]?
Answer: inactive

Question: What about the outcome [3] of the same compound?
Answer: inactive

Question: What about the outcome [4] of the same compound?
Answer: inactive

Question: What about the Potency [5] of the same compound?
Answer: inactive

Question: And the outcome [6]?
Answer: inactive

Question: What about the outcome [7] of the same compound?
Answer: inactive

Question: And the Potency [8]?
Answer: inactive

Question: With `[O]=[Mo](=[O])=[O]` as the compound, how does the activity change, negative = cytotoxicity [1] read?
Answer: -1.21% [at 15.8 µM]

Question: And the activity change, negative = cytotoxicity [2]?
Answer: 3.04% [at 19 µM]

Question: And the activity, negative = inhibition [3]?
Answer: 8.42% [at 19 µM]

Question: What about the viability change, negative = cytotoxic [4] of the same compound?
Answer: 3.34% [at 19 µM]

Question: What about the activity change, negative = inhibition [5] of the same compound?
Answer: 0.269% [at 23.6 µM]

Question: And the viability change, negative = cytotoxic [6]?
Answer: -3.23% [at 19 µM]

Question: What about the activity change, negative = cytotoxicity [7] of the same compound?
Answer: -0.0508% [at 19 µM]

Question: And the activity, negative = inhibition [8]?
Answer: -9.59% [at 19 µM]

Question: For `C=CC(=O)CCCCC`, which outcome [1] is on record?
Answer: inactive

Question: What about the outcome [2] of the same compound?
Answer: inactive

Question: What about the outcome [4] of the same compound?
Answer: inactive

Question: And the Potency [5]?
Answer: inactive

Question: What about the outcome [6] of the same compound?
Answer: inactive

Question: And the outcome [7]?
Answer: inactive

Question: And the Potency [8]?
Answer: inactive
